SKN-1 block – blocks SKN-1 activity in C. elegans. C. elegans VP596 Pgst-4::GFP/RFP ratio, acrylamide-induced, 24 h. inhibition, % at 21.8 µM. hit rate 0.49% among 360,000;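 active = interference check ratio from 0.5 to 1.5 plus GFP to RFP signal ratio inhibition reaching or exceeding a fixed threshold, cut at about 30% in these data, passing the limit was not always enough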
HGIII-sPLA2 inh – Blocks human group III sPLA2 activity; QFRET BODIPY PC-A2 liposome hydrolysis, fluorescence; inhibition, % at 12.2 µM; hit rate 0.56% among 370,000;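 active = inhibition above mean plus 3 SD of compounds lying within the high and low control bounds, cut at about 19% in these data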;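 note: 0% = median of test compound wells and 100% = no enzyme DMSO wells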
Target sequence (Q9NZ20 whole entry, looked up): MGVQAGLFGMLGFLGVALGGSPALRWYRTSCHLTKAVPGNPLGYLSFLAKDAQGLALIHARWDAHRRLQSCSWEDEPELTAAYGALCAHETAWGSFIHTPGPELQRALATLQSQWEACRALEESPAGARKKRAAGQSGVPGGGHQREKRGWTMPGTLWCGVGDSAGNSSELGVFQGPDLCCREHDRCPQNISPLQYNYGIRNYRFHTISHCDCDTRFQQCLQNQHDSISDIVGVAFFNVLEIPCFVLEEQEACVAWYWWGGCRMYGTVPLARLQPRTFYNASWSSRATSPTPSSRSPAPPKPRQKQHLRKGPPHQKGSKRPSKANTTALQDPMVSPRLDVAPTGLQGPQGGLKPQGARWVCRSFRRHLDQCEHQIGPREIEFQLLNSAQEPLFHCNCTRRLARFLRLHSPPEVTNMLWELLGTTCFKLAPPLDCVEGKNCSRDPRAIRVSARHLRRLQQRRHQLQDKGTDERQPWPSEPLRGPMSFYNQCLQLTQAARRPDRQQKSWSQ
Mot1-301 SUMO – blocks SUMOylation pathway, rescuing yeast Mot1-301 growth | growth rescue, % at 18.8 µM | AID 2716 | S. cerevisiae Mot1-301 growth rescue, ATP luminescence, 38.5C; percent above DMSO median, 100 means doubled | hit rate 1% among 320,000;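 active = every valid replicate shows activation above 250% relative to neutral control wells; inactive = the rest, any valid replicate at or below 250%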;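 note: OY570 slx delta 5 strain wells were the positive control but not used for scaling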
Efflux pump inh – blocks antifungal efflux pumps in multiplex yeast assay; hit rate 0.44% among 330,000; S. cerevisiae Candida pump triplex, Nile Red efflux; inhibition, % at 10 µM;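 active = plate passing quality check with inhibition over a set limit, or well fluorescence over plate mean plus 4 SD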;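 note: Nile Red retained in pooled yeast measured as flow cytometry median fluorescence; 0% = buffer negative control and 100% = Enniatin B positive control; higher means more Nile Red kept so more efflux inhibition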
An asterisk follows results filed as active. Compounds with a hit are over-represented: about 2.2% of the library has one in this group of screens.

For Cc1oc(-c2ccc(-c3ccccc3)cc2)nc1CN(C)C1CCOC1 (centres undefined) the results were SKN-1 block 65*, HGIII-sPLA2 inh -9, Mot1-301 SUMO 191 and Efflux pump inh 0.
Screening CCOC(=O)c1cnn(-c2ccccc2)c1-c1ccncc1 returned SKN-1 block -4, HGIII-sPLA2 inh 8, Mot1-301 SUMO -22 and Efflux pump inh 0.
For O=C(O)CCc1ccc(-c2ccccc2)n1NC(=O)c1ccco1 the results were SKN-1 block 39*, HGIII-sPLA2 inh -1, Mot1-301 SUMO -11 and Efflux pump inh 0.
Screening O=c1[nH][nH]c(-c2ccccc2O)c1C(C[N+](=O)[O-])c1ccc(Cl)cc1Cl (centres undefined) returned SKN-1 block -1, HGIII-sPLA2 inh -15, Mot1-301 SUMO 269* and Efflux pump inh 1.
`O=C(O)Cn1cc(/C=C2\SC(=O)N(c3ccccc3)C2=O)c2ccccc21` gave SKN-1 block 18, HGIII-sPLA2 inh 2, Mot1-301 SUMO 672* and Efflux pump inh 0.
For C=CCNC(=O)CN(Cc1ccccc1)S(=O)(=O)c1ccccc1 the results were SKN-1 block -12, HGIII-sPLA2 inh -2, Mot1-301 SUMO -4 and Efflux pump inh 0.
`CCN(c1ccc(OC)cc1)S(=O)(=O)c1csc(C(N)=O)c1` gave SKN-1 block 5, HGIII-sPLA2 inh -2, Mot1-301 SUMO 275* and Efflux pump inh 0.
Fc1ccc(-c2nnc(Cc3nnc(-c4ccc(F)cc4)o3)o2)cc1 was read as SKN-1 block -11, HGIII-sPLA2 inh -13, Mot1-301 SUMO 5 and Efflux pump inh 0.
`Fc1ccc(CSc2ncnc3ccccc23)cc1` gave SKN-1 block 62*, HGIII-sPLA2 inh -5 and Efflux pump inh 0.
For N#C/C(=C\c1ccc(OCc2ccccc2)cc1)C(=O)Nc1nc2c(s1)CCN(Cc1ccccc1)C2 the results were SKN-1 block -10, HGIII-sPLA2 inh -13, Mot1-301 SUMO 10 and Efflux pump inh 0.
`CSc1cccc(CN2CCCC(CO)(Cc3cccc(Cl)c3)C2)c1` (centres undefined) gave SKN-1 block 1, HGIII-sPLA2 inh 3, Mot1-301 SUMO -7 and Efflux pump inh 0.
Oc1ccc(C=NNC(=S)Nc2ccccc2)nc1 was read as SKN-1 block 45* and HGIII-sPLA2 inh -47.
Screening Cc1ccc(-n2c3nc(=O)[nH]c(=O)c-3cc3cc([N+](=O)[O-])ccc32)cc1 returned SKN-1 block 11, HGIII-sPLA2 inh 28*, Mot1-301 SUMO 178 and Efflux pump inh 0.
`CC1(C)CC(=O)/C(=N/Nc2ccc(Cl)cc2)CO1` gave SKN-1 block 19, HGIII-sPLA2 inh 0, Mot1-301 SUMO 275* and Efflux pump inh 0.
Screening O=C(COC(=O)c1ccc(Cl)nc1)Nc1nnc(-c2ccccc2)o1 returned SKN-1 block 13, HGIII-sPLA2 inh -4, Mot1-301 SUMO -2 and Efflux pump inh 0.
Cc1onc(-c2ccccc2)c1C(=O)N1CCC(C)(C(=O)NS(=O)(=O)C2CC2)C1 (centres undefined) was read as SKN-1 block 10 and HGIII-sPLA2 inh 3.
N/C(=N\OS(=O)(=O)c1ccc(Br)cc1)c1ccncc1 was read as SKN-1 block -14, HGIII-sPLA2 inh 2 and Efflux pump inh 0.
CCOC(=O)CC1C(=O)NCCN1c1nc2ccc(C)cn2c(=O)c1/C=C1\SC(=S)N(CC(C)C)C1=O (centres undefined) was read as SKN-1 block 42*, Mot1-301 SUMO -1 and Efflux pump inh 0.
Screening CCCNC(=S)N(Cc1cc2cc(C)ccc2n2nnnc12)CC(C)(C)CN(C)C returned SKN-1 block 11, HGIII-sPLA2 inh 8, Mot1-301 SUMO 3 and Efflux pump inh 0.
COc1ccc(-c2csc(NC(=O)CN3C(=O)C4CCCCC4C3=O)n2)cc1OC (centres undefined) was read as SKN-1 block -10, HGIII-sPLA2 inh -10, Mot1-301 SUMO 2 and Efflux pump inh 0.
N#Cc1ccc(-c2nc3c4ccccc4ccn3c2Cc2ccccc2C(F)(F)F)cc1 was read as SKN-1 block 42* and HGIII-sPLA2 inh -1.
C=CCOc1ccc(CNCCc2ccc(S(N)(=O)=O)cc2)cc1 was read as SKN-1 block 7, HGIII-sPLA2 inh -10, Mot1-301 SUMO 62 and Efflux pump inh 0.
For O=C(Nc1cccnc1)C1Cc2c(-c3ccccc3Oc3ccccc3)ccnc2O1 (centres undefined) the results were SKN-1 block -9 and HGIII-sPLA2 inh -2.
For O=C(NCc1nc2ncc(Br)cc2[nH]1)c1ccccc1 the results were SKN-1 block 15, HGIII-sPLA2 inh -2, Mot1-301 SUMO 0 and Efflux pump inh 0.
